A selection: hits, their analogues and other compounds. The true share with any hit is near 12%.
SARS PLpro yeast = blocks SARS-CoV papain-like protease in a yeast assay. S. cerevisiae expressing SARS-CoV PLpro, growth rescue. Potency, µM (doses to about 32.9 µM), for inactives: at the highest dose activity, positive = growth rescue, actives largely listed as activators. 0.19% of 330,000 active; calls by dose curve; also: 0% is about no effect; nearly all actives have a fitted effect of over 55% in size
Pf growth 48h = P. falciparum growth inhibition at 48 hours (one generation); 5.9% of 310,000 active; Potency, µM (series often up to 28.7 µM), for inactives: at the highest dose activity change, negative = inhibition, most hits filed as inhibitors; P. falciparum luciferase growth in erythrocytes, 48 h; also: % is scaled to controls: 0 for no effect and ±100 for the full control effect
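A one-generation exposure of luciferase-tagged malaria parasites in RPMI 1640/Albumax erythrocyte culture, 37 C and 5% CO2. Inhibition is inferred from decreased luminescence after adding detection reagent.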
Sm TGR block = inhibitors of Schistosoma mansoni thioredoxin glutathione reductase. purified TGR, DTNB reduction, TNB absorbance 405 nm. Potency, µM (doses to about 114 µM), without a hit: top-dose activity change, negative = inhibition, hits mostly inhibitors. 3% of 360,000 active. AID 485364; also: % is scaled to controls: 0 for no effect and ±100 for the full control effect; nearly all actives have a fitted effect of over 60% in size
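TGR 20 nM + NADPH 100 uM (dispensed conc.), cpd preinc 15 min RT; start with NADPH (500 uM addition) then DTNB (15 mM addition). Kinetic TNB absorbance, 405 nm filter. Four-parameter Hill fit across titration.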
Pf growth 96h = P. falciparum growth inhibition at 96 hour, primary screen for plastid delayed-death inhibitors. P. falciparum luciferase reporter growth, 96 h. Potency, µM (doses to about 28.7 µM), for inactives: top-dose activity change, negative = inhibition, most hits filed as inhibitors. 6.9% of 320,000 active; also: % is scaled to controls: 0 for no effect and ±100 for the full control effect
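Infected RBCs, 2% Hct / 0.05% parasitemia final; luciferase-reporter P. falciparum; cpd 96 h, 37 C, 5% CO2; luciferase detection reagent; luminescence.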
An asterisk follows results filed as active; ? = inconclusive; · = no result given; [ ] = remark or other dose. Unless noted, calls follow the shape of the dose curve; as a rule, active = well fitted curve in the direction sought with a large enough effect; inconclusive = small, poorly fitted or top-dose-only effect, or another doubt; inactive = no such curve, though single readings can be large; an effect the other way counts as inactive or inconclusive. Potency is read from the fitted curve at half-maximal effect.

SMILES	SARS PLpro yeast	Pf growth 48h	Sm TGR block	Pf growth 96h
Cc1ccc(-c2nc(-c3cccnc3)sc2CC(=O)Nc2ccc3nc(C)sc3c2)cc1	1.5%	?	-9.0%	13.1µM*
O=C(Nc1ccc(S(=O)(=O)N2CCCc3ccccc32)cc1)C1CCCO1 (configuration not stated)	-7.3%	?	-1.3%	26.9%
Cc1cccc(C(=O)OCc2cc(=O)n3nc(C4CC4)sc3n2)c1	·	·	5.6%	·
COC(=O)c1ccc(Cn2nc(-c3ccc(C)cc3)ccc2=O)cc1	-0.8%	38.5%	-5.7%	25.9%
CCCc1nc2oc3cc(OC)ccc3c(=O)c2c(=O)n1Cc1ccco1	-0.6%	9.28µM*	39.8µM*	14.7%
COc1cc(NS(=O)(=O)c2cc(Br)cc3c2N(C(=O)C2CC2)CC3)cc(OC)c1	·	·	1.4%	·
ClCCN1CCN(c2ccnc3cc(Cl)ccc23)CC1	2.6%	0.828µM*	?	0.828µM*
C#CCOCCOCCOCCNc1nc(N2CCOCC2)nc(N2CCN(C(=O)[C@H](Cc3cc4ccccc4[nH]3)n3cc([C@@H](N)Cc4ccc(O)cc4)nn3)CC2)n1	-1.2%	?	-20.1%	1.85µM*
Fc1ccccc1N1CCN(c2nccn3nc(-c4ccc(Br)cc4)cc23)CC1	·	·	3.9%	·
Cc1cc(C)c2c(n1)sc1c(O)cc(=O)[nH]c12	3.3%	18.2%	1.2%	7.38µM*
CCC(C)Sc1ccc(-c2nc3cnccn3c2NC2CCCCC2)cc1 (configuration not stated)	-1.3%	7.38µM*	3.4%	7.38µM*
Cc1ccc(CNC(=O)c2ccc(N3CCC4(CC3)CC(c3cccc(Br)c3)=NO4)c(NC(=O)c3ccccc3)c2)cc1	1.5%	9.28µM*	-10.7%	?
COc1cc2ccccc2cc1C(=O)Nc1cccc(-c2nc3cc(C)c(C)cc3o2)c1	·	·	-7.6%	·
CCOC(=O)C1=C(C)N(c2ccc(C)cc2)C(=O)/C1=C\c1ccc(O)c(OC)c1	0.0%	?	3.16µM*	-29.6%
CCC1CN(C(=O)N2CCC(C(=O)NCCOC)CC2)c2ccccc2O1 (configuration not stated)	·	·	1.9%	·
c1ccc2c(c1)CC(CN1CCNCC1)O2 (configuration not stated)	0.7%	-15.4%	14.1µM*	2.0%
CC(C)(C)c1ccc(OCCC(=O)Nc2ccc(N3CCOCC3)cc2N2CCOCC2)cc1	1.5%	?	-20.1%	?
COc1ccc(CNC(=O)CN(C(=O)CCC(=O)Nc2nccs2)c2ccc(C)cc2)cc1	1.6%	?	-3.1%	7.38µM*
Cc1cccc(Nc2nc(N)nc(CCl)n2)c1	-0.7%	?	14.1µM*	9.28µM*
N#Cc1c(N)nc2c3c(sc(=N)c2c1N)NC(=O)CC3c1c(F)cccc1Cl (configuration not stated)	-11.0%	?	7.1%	8.28µM*
Cc1noc(C)c1C(=O)Nc1ccc2c(c1)CCC2	·	24.4%	0.0%	14.7µM*
COc1ccccc1NC(=O)CCCN1C(=O)C2CC=CCC2C1=O (configuration not stated)	-1.7%	9.2%	0.0%	6.57µM*
O=C(CCc1nc2ccccc2s1)N1CCN(S(=O)(=O)c2cccs2)CC1	-2.5%	?	-14.1%	13.1µM*
COc1ccc2c(c1)CCc1c(C(=O)Nc3c(C)nn(Cc4ccc(Cl)c(Cl)c4)c3C)noc1-2	·	·	-11.4%	·
O=Cc1cccc(OC(=O)/C=C/c2ccco2)c1	3.1%	60.7%	28.2µM*	-9.0%
SMILES	SARS PLpro yeast	Pf growth 48h	Sm TGR block	Pf growth 96h
CCOC(=O)C1CCCN(C(=O)c2cc(S(=O)(=O)N3CCCCCC3)ccc2OC)C1 (configuration not stated)	-0.2%	9.28µM*	-2.5%	9.28µM*
Cc1cccc(C)c1Nc1c(-c2ccsc2)nc2cccc(C)n12	·	·	0.7%	·
Cc1cccc(Cn2cnc3c(cnn3-c3ccc(Cl)cc3)c2=O)c1	·	·	0.1%	·
O=C(Nc1ccc(Br)cc1)c1ccc(F)c(S(=O)(=O)N2CCN(c3ccccn3)CC2)c1	1.2%	?	-5.0%	-3.3%
CCOC(=O)c1cccc(OCC(O)CNCCOc2ccccc2F)c1 (configuration not stated)	9.1%	6.6%	-15.7%	11.4%
COc1cccc(Nc2nc(N)nc(C(F)(F)F)n2)c1	-1.6%	62.3%	-31.8%	55.3%
COc1cc(-c2nc3ccccn3c2N)ccc1O	7.8%	1.0%	-6.9%	1.65µM*
CCn1cc(C(=O)NCc2cccnc2)c2cc(OC)c(OC)cc2c1=O	-1.7%	22.6%	-3.5%	2.08µM*
COc1ccc(-c2cn(-c3ccc(Br)cc3)c3[n+]2CCS3)cc1	-3.1%	1.04µM*	1.2%	?
CCN1C(=O)/C(=C\c2ccco2)C(C(=O)OC)=C1C	2.5%	?	-2.9%	-2.5%
O=C(CCCn1c(=O)c2cccn2c2ccc(F)cc21)NCc1ccc(Cl)cc1	·	·	-1.8%	·
Cn1c(=O)c2ccccc2n2c(CCl)nnc12	-12.1%	?	31.6µM*	?
O=C(CSc1nc(-c2ccccc2)cn1-c1ccccc1F)Nc1ccc(F)cc1	·	·	2.8%	·
CCOC(=O)CNC(=O)c1cc2c(=O)n(CC)c3ccccc3c2s1	·	·	0.3%	·
CCc1nnc(NC(=O)c2nc(Cl)ccc2Cl)s1	1.8%	7.5%	-5.7%	-21.2%
Cc1ccccc1-c1nc(SCc2cccnc2)c2c(=O)n(C)c(=O)n(C)c2n1	0.4%	13.8%	44.7µM*	31.9%
Cc1cccc(-n2c(=O)c3c(c4cc(C)ccc4n3C)n(CC(=O)NCC3CCCO3)c2=O)c1 (configuration not stated)	·	·	-10.3%	·
COc1cc2c(cc1O)C[C@H]1c3c(cc(O)c(OC)c3-2)CCN1C	·	?	-6.4%	?
O=C(CN1CCN(C(=O)c2cccc(S(=O)(=O)N3CCCC3)c2)CC1)Nc1ccc(F)cc1	-8.5%	?	-12.6%	?
CCCNC(=O)CSc1nc(-c2ccc(OC)cc2)cc(C(F)(F)F)n1	·	·	0.0%	·
CCOC(=O)c1cn(CC2CC2)c2cc(F)c(F)cc2c1=O	-0.9%	-18.4%	·	?
CCN(CC)CCCn1c(C)cc2c(c1=O)C(c1ccc(OC)c(OC)c1OC)C(C#N)=C(N)O2 (configuration not stated)	8.2%	?	16.0%	0.928µM*
CCOc1ccc(NC(=O)c2cccc3c2C(=O)N(Cc2cccnc2)C3)cc1	-1.2%	?	1.9%	2.5%
